PolyA inhibitor – blocks polyadenylation in yeast reporter cells. S. cerevisiae SKY197-pL101 polyadenylation reporter, beta-gal luminescence; efflux-impaired pdr1/pdr3 knockout yeast; score 100 = 6 SD above DMSO. 300,000 tested, 0.02% active. activity score, % at 12 µM;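 active = lowest replicate activity score at least 50, where 100 means six control SD above control mean; inconclusive = lowest score under 50 but half or more replicates reach 50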;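 note: yeast exposed to compound for 9 h at 30 °C; higher score means more reporter readthrough which indicates perturbed polyadenylation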
Platelet DG rel – platelet dense granule release activity; inhibition, %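 (compounds screened at 7.5 µM in platelet-rich plasma)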; 300,000 tested, 0.22% active; AID 1663; human platelet-rich plasma, SFLLRN dense granule ATP release, luminescence;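 active = mean replicate score, as percent of positive control, at or above 50; inconclusive = mean below 50 but at least one replicate at or above 50; inactive = mean and every replicate below 50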
AHR activator – human AHR activation; AHR-responsive luciferase reporter cells, luminescence; activation, % at 5 µM; 320,000 tested, 2.5% active; in the data active = activation above about 47%;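 note: 0% = vehicle wells and 100% = reference agonist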
HIF activator – HIF pathway transcriptional activation. U2OS HRE-luciferase reporter, luminescence; normalized: DMSO 0%, desferrioxamine 100%. activation, % at 7.5 µM (by protocol). 300,000 tested, 0.32% active;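 active = mean activation of at least 10% of the iron chelator positive control signal, with at least half of replicates also reaching 10%; inconclusive = mean and replicate majority disagree about reaching 10%; inactive = mean and most replicates under 10%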
pCIP destab – p/CIP protein destabilization | Q05BA5 | F442A p/CIP-EGFP cells, EGFP fluorescence, 16 h | decrease of EGFP signal, % at 10 µM | 290,000 tested, 0.01% active | AID 1984;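 active = EGFP signal decrease of at least 30% at 10 µM or well 3 SD below plate mean, unless failing retest; inactive = the rest, including hits failing retest or dose response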
Target sequence (Q05BA5 1-1403): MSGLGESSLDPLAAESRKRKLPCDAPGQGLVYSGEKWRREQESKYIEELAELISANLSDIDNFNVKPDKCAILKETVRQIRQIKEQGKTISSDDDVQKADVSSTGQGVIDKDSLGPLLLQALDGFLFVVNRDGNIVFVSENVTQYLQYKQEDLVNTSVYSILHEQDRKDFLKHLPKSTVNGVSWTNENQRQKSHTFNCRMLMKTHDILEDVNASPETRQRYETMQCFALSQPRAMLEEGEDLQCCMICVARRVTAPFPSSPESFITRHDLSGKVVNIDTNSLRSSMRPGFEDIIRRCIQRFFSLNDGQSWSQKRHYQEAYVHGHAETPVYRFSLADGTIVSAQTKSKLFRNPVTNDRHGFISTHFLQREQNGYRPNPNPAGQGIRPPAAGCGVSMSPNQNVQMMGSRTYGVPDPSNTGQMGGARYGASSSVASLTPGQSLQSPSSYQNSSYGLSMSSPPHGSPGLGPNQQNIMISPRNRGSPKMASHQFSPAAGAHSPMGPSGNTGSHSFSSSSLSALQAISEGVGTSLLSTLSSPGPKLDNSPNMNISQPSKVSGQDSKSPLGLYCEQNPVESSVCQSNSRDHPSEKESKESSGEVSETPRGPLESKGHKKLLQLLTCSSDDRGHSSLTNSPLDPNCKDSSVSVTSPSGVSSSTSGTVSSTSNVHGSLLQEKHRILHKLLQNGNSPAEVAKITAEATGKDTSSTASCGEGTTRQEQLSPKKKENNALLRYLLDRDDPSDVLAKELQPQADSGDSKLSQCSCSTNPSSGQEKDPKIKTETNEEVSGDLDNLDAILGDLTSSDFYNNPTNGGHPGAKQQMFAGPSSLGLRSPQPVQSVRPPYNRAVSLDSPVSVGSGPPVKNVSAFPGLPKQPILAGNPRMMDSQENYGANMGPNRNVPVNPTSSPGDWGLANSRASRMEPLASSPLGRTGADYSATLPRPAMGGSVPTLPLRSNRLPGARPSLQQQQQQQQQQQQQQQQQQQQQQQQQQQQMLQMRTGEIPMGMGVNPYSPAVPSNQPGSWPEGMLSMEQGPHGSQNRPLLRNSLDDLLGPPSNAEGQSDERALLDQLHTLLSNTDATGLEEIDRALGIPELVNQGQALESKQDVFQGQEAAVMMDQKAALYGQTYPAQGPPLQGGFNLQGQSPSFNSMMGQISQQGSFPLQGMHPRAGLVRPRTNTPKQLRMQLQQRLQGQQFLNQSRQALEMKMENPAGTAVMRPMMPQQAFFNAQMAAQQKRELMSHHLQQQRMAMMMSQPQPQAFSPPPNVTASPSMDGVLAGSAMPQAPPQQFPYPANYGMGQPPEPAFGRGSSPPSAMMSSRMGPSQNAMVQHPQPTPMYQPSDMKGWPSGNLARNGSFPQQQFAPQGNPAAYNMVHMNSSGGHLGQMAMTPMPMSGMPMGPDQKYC
An asterisk follows results filed as active. Compounds with a hit are over-represented: about 2.8% of the library has one in this group of screens.

O=C(Nc1ccccc1)N1CCn2c1nc1ccccc12 was read as PolyA inhibitor -28, Platelet DG rel -8, AHR activator 51*, HIF activator 1 and pCIP destab 8.
NC(=O)CSc1cn(Cc2ccccc2)c2ccccc12 was read as PolyA inhibitor 12, Platelet DG rel -1, AHR activator 2, HIF activator 0 and pCIP destab -6.
Screening Cc1ccnc(Nc2nc(-c3sc(C)nc3C)cs2)c1 returned PolyA inhibitor 6, Platelet DG rel 11, AHR activator 3 and HIF activator 5.
O=C1NC(=Nc2ccccc2)S/C1=C\c1cccs1 was read as PolyA inhibitor -1, Platelet DG rel 1, AHR activator 72*, HIF activator 3 and pCIP destab -14.
Cc1ccc(N/C=C(\C#N)c2ccc(OCCCF)cc2)cc1 was read as PolyA inhibitor -4, Platelet DG rel -1, AHR activator 53*, HIF activator 0 and pCIP destab -5.
`S=C(c1ccc2c(c1)OCO2)N1CCOCC1` gave PolyA inhibitor 17, Platelet DG rel 8, AHR activator -2, HIF activator -1 and pCIP destab -8.
For CCN(CC)C(=O)OCCc1cc2ccccc2c(=O)o1 the results were AHR activator 2.
O=C(Cc1cc(=O)[nH]c(=O)[nH]1)N1CCC(Cc2ccccc2)CC1 was read as PolyA inhibitor -1, Platelet DG rel 9, AHR activator -4, HIF activator 0 and pCIP destab 8.
CCn1c(NC(=S)Nc2ccccc2)nc2ccccc21 was read as PolyA inhibitor -11, Platelet DG rel -3, AHR activator 56*, HIF activator 2 and pCIP destab 2.
For COc1ccc(Cl)cc1NC(=O)CN(C)C(=O)CCc1nc2ccccc2c(=O)[nH]1 the results were AHR activator 6.
`CCc1ccc2c(c1)[C@H]1OCC[C@H]1[C@@H](c1cccs1)N2` gave PolyA inhibitor -18, Platelet DG rel -9, AHR activator 78*, HIF activator 2 and pCIP destab -11.
For COc1ccc(/C=C/c2nc(-c3ccccc3)cc(=O)[nH]2)cc1 the results were PolyA inhibitor -21, Platelet DG rel 1, AHR activator 76*, HIF activator 2 and pCIP destab -13.
`CCOc1cccc(-c2c(C(=O)N/N=C(\C)c3cccnc3)nnn2-c2nonc2N)c1` gave PolyA inhibitor 3, Platelet DG rel 14, AHR activator 60*, HIF activator 0 and pCIP destab 17.
COc1ccc(CNC(=O)c2cnn3c(C(F)F)cc(C)nc23)cc1OC was read as PolyA inhibitor 14, Platelet DG rel 33, AHR activator 52*, HIF activator 0 and pCIP destab -8.
CCCc1cc(=O)[nH]c(SCC(=O)c2c(C)[nH]c3ccccc23)n1 was read as PolyA inhibitor 9, Platelet DG rel 4, AHR activator 60*, HIF activator 0 and pCIP destab -9.
For COc1ccc(N2C(=O)CS/C2=N\C(=S)Nc2ccccc2)cc1 the results were PolyA inhibitor -4, Platelet DG rel 5, AHR activator 21, HIF activator 1 and pCIP destab -2.
`C(=C\c1nccc2c1[nH]c1ccccc12)/c1ccccc1` gave PolyA inhibitor -17, Platelet DG rel 8, AHR activator 62*, HIF activator 5 and pCIP destab -1.
`O=C(NCCc1ccccc1)C1CCN(c2ncccn2)CC1` gave PolyA inhibitor -5, Platelet DG rel -3, AHR activator 4, HIF activator 1 and pCIP destab 7.
For CCCn1c(SC(C)C(=O)NCC2CCCO2)nc2sc(CC)cc2c1=O (stereo unspecified) the results were PolyA inhibitor -2, Platelet DG rel -2, AHR activator -2, HIF activator 0 and pCIP destab 5.
Screening O=C(O)c1ccc(Cl)cc1Nc1nc2cc(Cl)ccc2o1 returned PolyA inhibitor -11, Platelet DG rel -5, AHR activator 59*, HIF activator 1 and pCIP destab -10.
`COc1cc2c(cc1OC)C(COc1cc(C)cc(C)c1)N(C(C)=O)CC2` (stereo unspecified) gave PolyA inhibitor 2, Platelet DG rel -6, AHR activator 8, HIF activator 0 and pCIP destab -5.
O=C(Nc1ccc2c(c1)OCCO2)c1cccs1 was read as PolyA inhibitor 25, Platelet DG rel 17, AHR activator 1, HIF activator 1 and pCIP destab -2.
Screening Cc1ccc(C(=O)Nc2ccc3nccnc3c2)cc1 returned PolyA inhibitor 42, Platelet DG rel 9, AHR activator -13, HIF activator -1 and pCIP destab -15.
`O=C(c1ccc2n[nH]nc2c1)N1CCN(c2ccc(C(F)(F)F)cn2)CC1` gave AHR activator -2.
COC(=O)c1[nH]c2cc(C)ccc2c1NC(=O)CN1CCCc2ccccc21 was read as PolyA inhibitor -27, Platelet DG rel -1, AHR activator 67*, HIF activator 1 and pCIP destab -4.
For CN(C)CCCNc1oc(-c2ccccc2)nc1C#N the results were PolyA inhibitor -4, Platelet DG rel 19, AHR activator 1, HIF activator 0 and pCIP destab -14.
For COc1ccc(NC(=S)NCc2cccnc2)cc1 the results were PolyA inhibitor 12, Platelet DG rel 4, AHR activator 2, HIF activator 585* and pCIP destab 2.
N=C1S/C(=C\c2ccc(-c3cccc(Cl)c3)o2)C(=O)N1c1nccs1 was read as PolyA inhibitor -15, Platelet DG rel 4, AHR activator 18, HIF activator 0 and pCIP destab -3.
Screening CC1(C)CC(=O)C=C(c2cccc(O)c2)C1=O returned AHR activator 2.
`Nc1c(C(=O)Nc2ccc(F)cc2)sc(=S)n1-c1ccccc1F` gave PolyA inhibitor -3, Platelet DG rel 6, AHR activator 0, HIF activator 2 and pCIP destab 0.
Screening O=C(O)CN1C(=O)/C(=C/c2ccc(N3CCCCC3)o2)SC1=S returned PolyA inhibitor 106*, Platelet DG rel -5, AHR activator -1, HIF activator -1 and pCIP destab -5.
For CCOc1c2ccc(C(=O)NCC34CC5CC(CC(C5)C3)C4)cc2nn1CC the results were PolyA inhibitor 13, Platelet DG rel 3, AHR activator 51*, HIF activator 0 and pCIP destab -13.
Screening Cc1cc(NC(=O)c2ccc3nccnc3c2)ccc1Br returned AHR activator 64*.
